Assay results reported in PubChem BioAssay (NCATS).
Where “and” joins values, the source holds several entries; their conditions need not be identical. Equal entries are not always repeated. Inconclusive results are not listed. Calls of active or inactive are those of the source. Unless noted, the call rests on the fitted dose curve; in most records, active means well fitted curve in the direction sought with a large enough effect; inconclusive means small, poorly fitted or top-dose-only effect, or another doubt; inactive means no such curve, though single readings can be large; an effect the other way counts as inactive or inconclusive.

How the values were obtained:
[1] = AP1 Signaling Pathway (AID 357; active means well fitted curve in either direction with a large enough effect, not every such curve was filed as active;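 further: ME-180 reporter cells stimulated with EGF at its EC50 level; on the % scale 0 is the no-effect control and ±100 the full control effect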); conditions: ME-180 AP-1-bla reporter, EGF-induced, beta-lactamase ratio, 5 h; at 38 µM (top of the series)
How it was run: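 Cells are seeded overnight, exposed to compound titrations and an EC50 level of EGF for 5 hours at 37 °C, then loaded with CCF4 dye for 2.5 hours. Beta-lactamase activity under the AP-1 element is read as a blue/green ratio.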

[2] = molecular target: Cytochrome P450 1A2 (Homo sapiens) (UniProt P05177); experiment: p450-cyp1a2 (AID 410; calls by dose curve;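 further: -100% = full effect of reference inhibitor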)
Chain of Cytochrome P450 1A2 (Homo sapiens) (P05177 whole entry, looked up): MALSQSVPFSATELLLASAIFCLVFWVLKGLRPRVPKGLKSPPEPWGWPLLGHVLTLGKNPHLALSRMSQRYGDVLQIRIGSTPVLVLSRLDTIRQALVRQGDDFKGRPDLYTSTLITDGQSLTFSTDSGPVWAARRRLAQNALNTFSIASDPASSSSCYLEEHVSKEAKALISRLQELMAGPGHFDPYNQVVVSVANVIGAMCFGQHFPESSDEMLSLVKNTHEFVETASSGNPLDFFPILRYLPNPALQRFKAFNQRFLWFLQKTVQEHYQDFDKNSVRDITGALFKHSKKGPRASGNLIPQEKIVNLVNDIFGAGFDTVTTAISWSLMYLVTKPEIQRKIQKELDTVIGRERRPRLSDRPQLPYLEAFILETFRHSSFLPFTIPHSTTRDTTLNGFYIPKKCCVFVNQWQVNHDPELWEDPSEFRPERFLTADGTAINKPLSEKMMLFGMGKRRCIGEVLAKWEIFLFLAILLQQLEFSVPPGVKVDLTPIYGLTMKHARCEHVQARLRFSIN
How it was run: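 Luminescent readout of luciferin formed from Luciferin-ME by human CYP1A2; data normalized against complete inhibition by 57 uM furafylline. Enzyme 20nM, substrate 100uM at Km, 100mM KPO4 buffer, 60 min reaction at room temperature.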

[3] = NFAT Signaling Pathway (AID 444; active means well fitted curve in either direction with a large enough effect, not every such curve was filed as active;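 further: carbachol stimulus at about its EC50 of 1 µM final; on the % scale 0 is the no-effect control and ±100 the full control effect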); conditions: Jurkat NFAT-bla M1, carbachol, beta-lactamase ratio, 5 h; at 38 µM (top of the series)
How it was run: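 Jurkat cells with NFAT-driven β-lactamase reporter and co-expressed M1 receptor, stimulated with carbachol (final 1 uM, ~EC50), compound titration, 5 h at 37 °C. CCF4 loaded 1 h at RT; 460/530 nm ratio gave %activity and AC50.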

[4] = Stat Signaling Pathway (AID 446; active means well fitted curve in either direction with a large enough effect, not every such curve was filed as active;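 further: ME-180 cervical cancer cells given 40 pM IL-6 alongside compound; SIE-controlled beta-lactamase reporter measured as 460/530 nm FRET emission ratio; on the % scale 0 is the no-effect control and ±100 the full control effect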); conditions: ME-180 SIE beta-lactamase reporter, IL-6 stimulated, 5 h; at 38 µM (top of the series)
How it was run: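 ME-180 SIE-bla cells; overnight plating; cpd + IL-6 40 pM, 5 h, 37 C; LiveBLAzer 2.5 h RT; 460/530 nm emission ratio. Normalized to 300 pM IL-6 and 125 nM JAK inhibitor controls.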

[5] = molecular target: Glucocorticoid receptor (Homo sapiens) (UniProt P04150); experiment: GR-GFP Redistribution (AID 450;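 active means compounds whose dose series gives a full or clear partial fitted curve of increased nuclear translocation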; further: potency means the concentration at half of the fitted maximal effect); conditions: U2OS GR-GFP nuclear translocation, laser cytometry, 2 h
Chain of Glucocorticoid receptor (Homo sapiens) (P04150 whole entry, looked up, the tested form may be a part): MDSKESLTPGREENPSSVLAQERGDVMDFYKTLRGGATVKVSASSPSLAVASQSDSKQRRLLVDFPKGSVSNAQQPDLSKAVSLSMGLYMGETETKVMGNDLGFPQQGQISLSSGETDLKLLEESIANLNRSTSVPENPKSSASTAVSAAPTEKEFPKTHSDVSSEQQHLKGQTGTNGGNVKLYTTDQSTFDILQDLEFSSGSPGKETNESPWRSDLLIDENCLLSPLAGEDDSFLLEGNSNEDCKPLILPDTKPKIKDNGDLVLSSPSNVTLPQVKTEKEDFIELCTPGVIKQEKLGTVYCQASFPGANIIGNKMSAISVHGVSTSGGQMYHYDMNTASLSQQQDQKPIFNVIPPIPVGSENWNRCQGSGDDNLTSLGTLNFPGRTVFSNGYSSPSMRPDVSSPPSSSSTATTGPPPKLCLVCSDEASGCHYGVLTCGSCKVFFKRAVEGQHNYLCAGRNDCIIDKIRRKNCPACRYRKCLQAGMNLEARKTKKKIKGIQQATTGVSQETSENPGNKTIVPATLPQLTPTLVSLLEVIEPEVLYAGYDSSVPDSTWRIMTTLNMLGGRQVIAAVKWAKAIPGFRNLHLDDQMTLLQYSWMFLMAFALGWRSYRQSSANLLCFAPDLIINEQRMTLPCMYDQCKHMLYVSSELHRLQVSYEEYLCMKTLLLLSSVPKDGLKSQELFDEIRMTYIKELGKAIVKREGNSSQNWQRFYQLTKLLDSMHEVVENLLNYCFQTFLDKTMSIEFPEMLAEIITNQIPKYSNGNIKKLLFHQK

[6] = molecular target: Glucocorticoid receptor (Homo sapiens) (UniProt P04150); experiment: GR-EFC Redistribution (AID 451; calls by dose curve; further: potency means the concentration at half of the fitted maximal effect); conditions: CHO-K1 GR-EFC translocation, beta-gal luminescence, 2 h
How it was run: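 CHO-K1 cells expressing nuclear EA and GR-ED fragments of b-gal; compounds titrated up to 46 uM final, 2 h at 37 C. GR nuclear translocation read as complemented b-gal luminescence after 1 h RT detection.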

[7] = molecular target: Mitogen-activated protein kinase 10 (Mus musculus) (UniProt Q61831); experiment: JNK3 AlphaScreen Assay (AID 530; active means well fitted curve in either direction with a large enough effect, not every such curve was filed as active;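 further: kinase came from lysate of stimulated human HepG2 cells; signal reports phosphorylation of biotinylated GST-cJun 1-79 at Ser73 with 10 µM ATP; on the % scale 0 is the no-effect control and ±100 the full control effect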)
How it was run: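 Pre-activated (IL-1β/TNFα) JNK3 in HepG2 lysates phosphorylates biotin-GST-cJun(1-79), 10 uM ATP; anti-phospho-cJun(Ser73) AlphaScreen read at room temperature, pH 7.6 Tris buffer. Compounds pre-incubated 15 min as titrations.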

[8] = molecular target: 3',5'-cyclic-AMP phosphodiesterase 4B (Homo sapiens) (UniProt Q07343); experiment: qHTS Assay for Inhibitors of PDE-IV (AID 607; active means well fitted activation curve with a large enough effect in the main read-out, with a control signal flat, not every such curve was filed as active; further: % of control where 0% means no effect)
How it was run: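 ACTOne HEK293 cells carry a modified cAMP-gated CNG channel and express endogenous PDE4; plated 1000 cells/well, compounds up to 22.9 uM final. Membrane-potential dye fluorescence (ex 535/em 590) was read; parental cells received 10 uM forskolin + 100 uM RO 20-1724.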

[9] = molecular target: Guanine nucleotide-binding protein G(i) subunit alpha-1 (Homo sapiens) (UniProt P63096); experiment: qHTS Assay for Inhibitors of RGS12 GoLoco Motif Activity (Green Fluorophore) (AID 879);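 further: 0% = labeled peptide with Gαi1 and full inhibition = labeled peptide alone without protein; negative values mean loss of peptide binding seen as reduced polarization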
Chain of Guanine nucleotide-binding protein G(i) subunit alpha-1 (Homo sapiens) (P63096 whole entry, looked up): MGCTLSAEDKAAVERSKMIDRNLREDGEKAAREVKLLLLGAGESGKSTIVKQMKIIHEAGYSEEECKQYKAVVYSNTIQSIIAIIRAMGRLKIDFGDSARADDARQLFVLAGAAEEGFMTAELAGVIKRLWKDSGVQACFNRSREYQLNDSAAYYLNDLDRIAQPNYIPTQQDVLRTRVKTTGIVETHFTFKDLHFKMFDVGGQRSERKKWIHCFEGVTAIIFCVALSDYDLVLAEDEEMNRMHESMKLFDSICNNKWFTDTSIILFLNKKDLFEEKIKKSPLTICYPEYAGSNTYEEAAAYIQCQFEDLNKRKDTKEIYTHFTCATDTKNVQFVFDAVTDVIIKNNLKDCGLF
How it was run: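 Fluorescence polarization assay: 50 nM Gαi1 with 10 nM FITC-labeled RGS12 GoLoco peptide in 10 mM Tris pH 7.5, 150 mM NaCl, 0.1 mM GDP, 0.05% NP40, 10 min at room temperature with compound.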

[10] = molecular target: Cytochrome P450 2C9 (Homo sapiens) (UniProt P11712); experiment: qHTS Assay for Inhibitors and Substrates of Cytochrome P450 2C9 (AID 883); further: on the % scale 0 is the no-effect control and ±100 the full control effect; nearly all actives have a fitted effect of over 60% in size
How it was run: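 Signal: luciferase luminescence reporting luciferin produced by CYP2C9. Conditions: 10nM enzyme, Luciferin-H 100uM at KM, 25mM KPO4, 37C, 60 min NADPH-driven reaction. Reference: 57uM sulphaphenazole as 100% inhibition.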

[11] = molecular target: Cytochrome P450 3A4 (Homo sapiens) (UniProt P08684); experiment: qHTS Assay for Inhibitors and Substrates of Cytochrome P450 3A4 (AID 884); further: on the % scale 0 is the no-effect control and ±100 the full control effect; nearly all actives have a fitted effect of over 50% in size
Chain of Cytochrome P450 3A4 (Homo sapiens) (P08684 whole entry, looked up): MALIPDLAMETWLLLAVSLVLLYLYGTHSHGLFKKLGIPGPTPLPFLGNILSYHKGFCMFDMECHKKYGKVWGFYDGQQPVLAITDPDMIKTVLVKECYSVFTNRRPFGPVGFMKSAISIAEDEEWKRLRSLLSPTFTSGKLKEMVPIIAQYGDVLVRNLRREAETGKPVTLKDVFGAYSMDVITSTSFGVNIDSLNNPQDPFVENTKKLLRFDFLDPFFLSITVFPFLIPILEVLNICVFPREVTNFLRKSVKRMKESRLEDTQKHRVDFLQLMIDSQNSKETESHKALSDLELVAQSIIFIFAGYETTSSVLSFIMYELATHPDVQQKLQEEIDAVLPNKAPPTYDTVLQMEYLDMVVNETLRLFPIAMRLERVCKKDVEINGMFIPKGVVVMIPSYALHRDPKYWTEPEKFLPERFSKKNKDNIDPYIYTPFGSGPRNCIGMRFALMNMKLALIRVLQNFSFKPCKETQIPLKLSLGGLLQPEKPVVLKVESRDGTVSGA
How it was run: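 20 nM human CYP3A4 with 25 uM Luciferin-PPXE (at KM) in 200 mM KPO4, preincubated 10 min with compound; NADPH regeneration started a 60 min RT reaction. Luciferin detected by luminescence, normalized to 57 uM ketoconazole as full inhibition.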

[12] = molecular target: Cytochrome P450 2D6 (Homo sapiens) (UniProt P10635); experiment: qHTS Assay for Inhibitors and Substrates of Cytochrome P450 2D6 (AID 891);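 further: luciferin methyl ether substrate demethylated by CYP2D6 with NADPH regeneration; on the % scale 0 is the no-effect control and ±100 the full control effect; nearly all actives have a fitted effect of over 60% in size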
How it was run: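 Human CYP2D6 (5 nM) with 30 uM Luciferin-ME EGE (at Km) in 100 mM KPO4, compound preincubated 10 min, then NADPH regeneration system for 60 min at room temperature. Luciferin read by luminescence; normalized to 1.43 uM quinidine.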

[13] = molecular target: Cytochrome P450 2C19 (Homo sapiens) (UniProt P33261); experiment: qHTS Assay for Inhibitors and Substrates of Cytochrome P450 2C19 (AID 899); further: on the % scale 0 is the no-effect control and ±100 the full control effect; nearly all actives have a fitted effect of over 60% in size
Chain of Cytochrome P450 2C19 (Homo sapiens) (P33261 whole entry, looked up): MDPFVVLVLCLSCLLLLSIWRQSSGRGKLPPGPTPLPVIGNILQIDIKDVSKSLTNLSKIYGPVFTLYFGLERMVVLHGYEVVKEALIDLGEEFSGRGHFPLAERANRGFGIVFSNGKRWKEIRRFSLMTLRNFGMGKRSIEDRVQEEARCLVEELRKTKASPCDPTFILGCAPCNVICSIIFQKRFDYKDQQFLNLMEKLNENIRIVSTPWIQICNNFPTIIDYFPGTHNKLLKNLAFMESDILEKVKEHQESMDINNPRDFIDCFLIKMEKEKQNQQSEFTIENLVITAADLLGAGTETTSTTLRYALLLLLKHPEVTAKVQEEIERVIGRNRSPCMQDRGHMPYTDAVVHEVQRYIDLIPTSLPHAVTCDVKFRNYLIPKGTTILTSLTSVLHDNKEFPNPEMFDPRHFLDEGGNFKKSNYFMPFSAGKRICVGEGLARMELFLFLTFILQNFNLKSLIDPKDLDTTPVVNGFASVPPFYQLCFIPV
How it was run: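 Signal comes from luciferase acting on luciferin released by CYP2C19-mediated hydroxylation of Luciferin-H EGE, 10uM (KM). Assay mix: 5nM enzyme, 50mM KPO4; 60 min at 37C with NADPH regeneration. Data normalized against 57uM ketoconazole.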

[14] = qHTS Assay for Identification of Small Molecule Agonists for Thrombopoietin (TPO) Signaling Pathway (AID 917); further: on the % scale 0 is the no-effect control and ±100 the full control effect
How it was run: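 Murine Ba/F3 cells stably expressing human TPO receptor and a Glycoprotein IIb promoter–luciferase reporter were IL-3-starved overnight, then treated with compounds plus TPO (26 pM final, its EC50) for 24 hrs at 37 C; luminescence was read.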

[15] = molecular target: Muscarinic acetylcholine receptor M1 (Rattus norvegicus) (UniProt P08482); experiment: qHTS Assay for Antagonists of Acetylcholine Muscarinic M1 Receptor: Kinetic Measurement of Intracellular Calcium Response (AID 943);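 further: Fluo-4 calcium signal as peak divided by basal fluorescence over 4 min; nearly all actives have a fitted effect of over 75% in size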
Chain of Muscarinic acetylcholine receptor M1 (Rattus norvegicus) (P08482 whole entry, looked up): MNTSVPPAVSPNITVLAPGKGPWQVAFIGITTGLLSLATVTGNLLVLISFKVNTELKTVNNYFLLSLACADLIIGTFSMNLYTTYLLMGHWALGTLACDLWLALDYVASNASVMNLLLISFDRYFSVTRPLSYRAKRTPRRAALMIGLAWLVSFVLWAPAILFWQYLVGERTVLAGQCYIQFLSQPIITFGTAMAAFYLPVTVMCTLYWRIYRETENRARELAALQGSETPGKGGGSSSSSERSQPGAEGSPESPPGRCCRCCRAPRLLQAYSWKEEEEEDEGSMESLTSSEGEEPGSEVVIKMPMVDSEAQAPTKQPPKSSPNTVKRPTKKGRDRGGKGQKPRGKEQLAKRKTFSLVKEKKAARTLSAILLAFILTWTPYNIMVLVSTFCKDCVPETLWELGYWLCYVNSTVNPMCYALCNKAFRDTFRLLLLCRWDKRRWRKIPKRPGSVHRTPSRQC
How it was run: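 Rat M1-CHO cells, 2000/well, overnight → Fluo-4 no-wash dye with probenecid, 1 h 37C → compound 10 min, room temp → basal read 6 s → carbachol EC80 (100 nM) → 4 min kinetic read; peak/basal.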

[16] = molecular target: Pyruvate kinase (Leishmania mexicana) (UniProt Q27686); experiment: qHTS Validation Assay for Inhibitors of Leishmania Mexicana Pyruvate Kinase (AID 945);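 further: 0% = DMSO only neutral control wells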
Chain of Pyruvate kinase (Leishmania mexicana) (Q27686 2-499 E452W): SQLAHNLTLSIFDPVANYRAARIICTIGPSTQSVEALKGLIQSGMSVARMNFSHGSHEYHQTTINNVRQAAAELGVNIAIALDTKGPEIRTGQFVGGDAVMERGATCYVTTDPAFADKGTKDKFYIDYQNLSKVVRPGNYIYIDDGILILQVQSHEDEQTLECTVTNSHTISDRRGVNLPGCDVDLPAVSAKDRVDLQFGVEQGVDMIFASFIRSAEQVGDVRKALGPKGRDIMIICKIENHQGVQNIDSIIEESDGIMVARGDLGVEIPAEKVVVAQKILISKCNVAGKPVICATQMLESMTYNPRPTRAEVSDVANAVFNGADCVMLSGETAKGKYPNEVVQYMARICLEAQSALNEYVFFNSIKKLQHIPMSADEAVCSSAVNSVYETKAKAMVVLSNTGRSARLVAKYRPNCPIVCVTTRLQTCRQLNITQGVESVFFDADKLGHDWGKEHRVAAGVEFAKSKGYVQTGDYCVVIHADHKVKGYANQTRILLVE
How it was run: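 Compounds are tested as eight-point concentration series. Reactions contain 0.2 nM LmPYK E451W, 0.5 mM PEP, 0.1 mM ADP, 7 mM MgCl2 and 50 mM KCl at pH 7.2, run 1 h at room temperature, then read by PKLight luminescence.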

[17] = molecular target: Pyruvate kinase PKM (Homo sapiens) (UniProt P14618); experiment: qHTS Assay for Activators of Human Muscle Pyruvate Kinase (AID 954; active means well fitted curve in the direction sought with a large enough effect, not every such curve was filed as active;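 further: 0% = uninhibited enzyme and -100% = no enzyme or full thiadiazolimine inhibition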)
Chain of Pyruvate kinase PKM (Homo sapiens) (P14618 whole entry, looked up): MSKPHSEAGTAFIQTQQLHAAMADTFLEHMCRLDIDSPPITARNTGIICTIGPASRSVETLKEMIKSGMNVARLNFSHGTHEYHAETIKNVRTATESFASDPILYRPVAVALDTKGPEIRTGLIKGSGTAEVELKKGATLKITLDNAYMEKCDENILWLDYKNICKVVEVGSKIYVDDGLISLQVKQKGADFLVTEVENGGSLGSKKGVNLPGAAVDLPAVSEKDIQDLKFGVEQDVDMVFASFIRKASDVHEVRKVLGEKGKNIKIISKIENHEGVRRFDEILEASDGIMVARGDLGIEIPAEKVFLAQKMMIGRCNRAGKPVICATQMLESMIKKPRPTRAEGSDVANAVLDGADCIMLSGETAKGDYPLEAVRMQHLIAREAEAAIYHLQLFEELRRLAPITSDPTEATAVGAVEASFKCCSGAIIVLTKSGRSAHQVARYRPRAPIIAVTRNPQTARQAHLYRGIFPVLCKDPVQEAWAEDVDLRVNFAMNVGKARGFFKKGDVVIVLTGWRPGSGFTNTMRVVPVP
How it was run: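 Luminescence from a luciferase ATP-detection/stop reagent reported PKM2 activity. Reactions contained 0.1 nM purified human enzyme, 0.5 mM PEP, 0.1 mM ADP and 7 mM MgCl2 at pH 7.2, run 1 h at RT.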

[18] = molecular target: Alpha-galactosidase A (Homo sapiens) (UniProt P06280); experiment: Counterscreen for Glucocerebrosidase Inhibitors: qHTS Assay for Human alpha-Galactosidase at pH 4.5 (AID 992); further: 0% is about no effect
Chain of Alpha-galactosidase A (Homo sapiens) (P06280 whole entry, looked up): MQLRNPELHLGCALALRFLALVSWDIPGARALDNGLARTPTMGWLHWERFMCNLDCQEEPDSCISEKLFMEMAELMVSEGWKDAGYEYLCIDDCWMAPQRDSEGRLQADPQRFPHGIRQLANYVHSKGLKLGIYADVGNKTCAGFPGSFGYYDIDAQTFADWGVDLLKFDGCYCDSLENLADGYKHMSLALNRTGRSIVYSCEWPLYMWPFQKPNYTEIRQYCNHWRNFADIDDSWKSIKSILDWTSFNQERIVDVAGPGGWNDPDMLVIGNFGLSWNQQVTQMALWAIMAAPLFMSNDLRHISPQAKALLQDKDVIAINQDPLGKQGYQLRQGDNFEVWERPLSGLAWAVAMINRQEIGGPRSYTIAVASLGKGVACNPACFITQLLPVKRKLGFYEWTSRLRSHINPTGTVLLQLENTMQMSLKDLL
How it was run: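 Enzyme at 2 nM final was combined with compound (0.7 nM to 77 uM) and 80 uM 4-methylumbelliferyl alpha-D-galactopyranoside in 50 mM citric acid, 0.005% Tween-20, pH 4.5. After 20 min at room temperature, fluorescence was read (Ex 365/Em 440 nm); AC50 came from Hill fits.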

[19] = molecular target: alpha-glucosidase (Oryza sativa, rice) (UniProt Q653V4); experiment: Counterscreen for Glucocerebrosidase Inhibitors: qHTS Assay for Rice alpha-Glucosidase at pH 5.0 (AID 997);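 further: 0% = full activity with enzyme and -100% = basal without enzyme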
How it was run: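 Rice alpha-glucosidase (4 nM final) with 400 uM 4-methylumbelliferyl-alpha-D-glucopyranoside in citrate buffer pH 5.0, 20 min at room temperature, stopped at pH 10; fluorescence 365/440 nm, compounds 0.7 nM–77 uM, AC50 from Hill fits.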

[20] = qHTS Assay for Lipid Storage Modulators (AID 1519; calls by dose curve); conditions: Drosophila S3 cells, BODIPY lipid droplet/cell ratio, laser cytometry, cells loaded with oleic acid
How it was run: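 Cells seeded at 5,000 per well were treated with compounds over a concentration series and loaded with oleic acid (400 uM, as added). Lipid droplet fluorescence (488 nm excitation, 500-530 nm channel) was read by laser-scanning cytometry and normalized to 20 uM Triacsin C.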

[21] = molecular target: Ubiquitin carboxyl-terminal hydrolase 1 (Homo sapiens) (UniProt O94782); experiment: Inhibitors of USP1/UAF1: Pilot qHTS (AID 504865);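 further: rhodamine fluorescence freed from ubiquitin-rhodamine substrate followed over time; top concentration of the series differs between compounds; on the % scale 0 is the no-effect control and ±100 the full control effect; nearly all actives have a fitted effect of over 35% in size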
How it was run: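 USP1/UAF1 complex (1nM) preincubated with compound 15 min at room temperature, then Ub-Rho substrate (150nM final) added. Fluorescence read kinetically at 480/540 nm, 6 reads every 60 seconds. Buffer: 50mM HEPES pH 7.8, 0.5mM EDTA, 0.1 mg/ml BSA, 1mM TCEP, 0.01% Tween-20.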

[22] = molecular target: DNA dC->dU-editing enzyme APOBEC-3G (Homo sapiens) (UniProt Q9HC16); experiment: qHTS for inhibitors of Vif-A3G interactions: Validation (AID 588379); further: 0% is about no effect
Chain of DNA dC->dU-editing enzyme APOBEC-3G (Homo sapiens) (Q9HC16 whole entry, looked up): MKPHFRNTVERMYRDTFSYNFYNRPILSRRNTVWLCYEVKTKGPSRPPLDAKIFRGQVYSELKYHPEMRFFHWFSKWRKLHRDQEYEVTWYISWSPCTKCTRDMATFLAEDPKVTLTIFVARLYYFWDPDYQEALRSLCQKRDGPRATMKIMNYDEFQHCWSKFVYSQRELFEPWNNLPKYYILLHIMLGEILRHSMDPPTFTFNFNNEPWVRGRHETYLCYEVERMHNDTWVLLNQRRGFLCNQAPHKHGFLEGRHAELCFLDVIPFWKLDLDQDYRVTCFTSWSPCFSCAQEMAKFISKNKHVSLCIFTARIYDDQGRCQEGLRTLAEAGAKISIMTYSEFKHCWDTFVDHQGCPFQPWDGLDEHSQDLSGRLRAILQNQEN
How it was run: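 HeLa cells stably expressing Vif and A3G-eYFP, 700 cells/well, incubated overnight at 37 deg C, then exposed to compound overnight at 37 deg C. Inhibition of Vif-mediated degradation read as increased yellow fluorescence (Ex 488/Em 500-530) by laser-scanning cytometry.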

[23] = test system: Zika virus NS2B-NS3 protease; experiment: Primary screen GU AMC qHTS for Zika virus inhibitors (AID 1347154);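 further: 0% = no-inhibitor control and -100% = no-enzyme control; nearly all actives have a fitted effect of over 70% in size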
How it was run: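 Unlinked Zika NS2B hydrophilic domain–NS3 protease complex at 25 nM in 10 mM Tris-HCl pH 8.0, 0.01% Tween 20, with an AMC peptide substrate. Fluorescence change (340/450 nm) over 15 min at room temperature, normalized to controls, fitted to 4-parameter Hill.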

[24] = Primary qHTS for small molecule stabilizers of the endoplasmic reticulum resident proteome: Secreted ER Calcium Modulated Protein (SERCaMP) assay (AID 1508630); further: on the % scale 0 is the no-effect control and ±100 the full control effect
How it was run: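 GLuc-SERCaMP-expressing SH-SY5Y cells, pretreated 16 h with compound, are challenged with thapsigargin to empty ER calcium stores; after 4 h, coelenterazine is added directly to the medium and luminescence is imaged.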

O=C(O)[C@H]1CN(CCCP(=O)(O)O)CCN1
inactive: activity change, negative = inhibition [1] 1.7% | Potency [2] | activity change, negative = inhibition [3] 8.84% | activity, negative = inhibition [4] 7.55% | Potency [5] > 46 µM | Potency [6] > 46 µM | Potency [7] | Potency [8] | outcome [9] | Potency [10] | Potency [11] | Potency [12] | Potency [13] | Potency [14] | Potency [15] | Potency [16] | outcome [17] | outcome [18] | outcome [19] | activity change, negative = inhibition ([20]; at 57.5 µM (top of the series)) 5.99% and -0.486% | Potency [21] | Potency [22] | Potency [23] | Potency [24]
-5.69% and -2.47%: max response ([20]; measured here: cell count channel max response)
0.367% and -3.68%: max response ([20]; measured here: lipid channel max response)
